Results on 13 molecules are retold here after PubChem BioAssay.

The source made the active and inactive calls.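 How the source made its calls, unless noted: active means fluorescence slope higher than the sample average by over 3 SD (cut at about -0.22 in these data, passing the limit was not always enough); inactive means the rest.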

The nature of assay [1]: inhibitors of TNFa-induced NFkB p65 translocation, primary screen, imaging, HUVEC, MLSMR starter and 10KST1 sets (AID 438;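 active means inhibition above 20% together with a positive visual image hit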;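 further: compound added about 3h40 before a 20 min TNFalpha stimulation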;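 on inhibition: signal is the nuclear over cytoplasmic p65 intensity ratio per well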). The following applies: HUVEC TNFa-induced p65 nuclear translocation; cell count: measured here: nuclei count (cytotoxicity indicator), at 2.08 µM; inhibition: at 2 µM, stronger effect = higher value, 0% TNFa-plus-vehicle, 100% no-TNFa wells.
The nature of assay [2]: inhibitors of E-selectin induction by TNFa, primary screen, imaging, HUVEC, immunofluorescence, MLSMR starter and 10KST1 sets (AID 487;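 active means visually confirmed hit in the image check and inhibition above 20%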;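 on inhibition: signal is fraction of cell area covered by stained E-selectin grains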;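 on nuclei count: 100% = median nuclei count of all wells on the same plate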). As to conditions: HUVEC TNFalpha-induced E-selectin immunofluorescence imaging, at 2 µM; inhibition: stronger effect = higher value; nuclei count: measured here: cell number, toxicity.
Assay [3] can be described thus: DUSP6 inhibitors restoring Erk phosphorylation by chemical complementation, primary imaging in DUSP6-transfected HeLa (AID 609;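 active means compounds giving at least 50% inhibition in the cell-based MKP-3 phosphatase rescue imaging test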;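 on inhibition: phospho-Erk level distribution per well compared with pooled transfected vehicle control wells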). The following applies: HeLa MKP-3 transfected, phospho-Erk imaging KS statistic, at 10 µM, cells stimulated with TPA for 15 min.
Assay [4] deals with Dual specificity protein phosphatase 6 (Homo sapiens) (UniProt Q16828). The assay is described as above. The following applies: HeLa MKP-3 transfected, phospho-Erk imaging KS statistic; at 10 µM; stronger effect = higher value; cells stimulated with TPA for 15 min.
The target of assay [5] is Voltage-gated potassium channel subunit beta-2 (Rattus norvegicus) (UniProt P62483). Description: KvBeta enzyme negative modulators, primary screen, biochemical, NADPH fluorescence (AID 622).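 Further: slope of raw intensity against log time taken from 70 to 1610 s.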 As to conditions: recombinant KvBeta, 4-cyanobenzaldehyde reduction, at 10 µM, stronger effect = higher value.
Assay [6] has the same target. Briefly: KvBeta positive modulators, primary screen, biochemical, NADPH fluorescence (AID 623;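 active means NADPH fluorescence slope more negative than the mean of all samples by about 3 SD, 99.7% confidence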;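 further: fluorescence intensity change per second fitted from 20 to 320 s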). The following applies: Recombinant KvBeta, NADPH fluorescence decrease slope, 10 min; at 10 µM; stronger effect = lower value.
The target of assay [7] is Muscarinic acetylcholine receptor M4 (Homo sapiens) (UniProt P08173). Briefly: compounds altering M4/GIRK thallium flux, either direction, primary screen, M4 allosteric agonist project, cell-based, HEK293 M4/GIRK, BTC-AM (AID 625;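 active means fluorescence slope after compound addition differing from the mean of all tested samples at 99.7% confidence, mostly higher but some lower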;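 further: thallium influx through GIRK channels coupled to M4 in HEK293 cells with BTC-AM dye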). The following applies: at 10 µM, actives lie on both sides.
Assay [8] can be described thus: inhibitors of larval lipid processing in zebrafish, primary screen, whole organism, PED6 fluorescence, gall bladder and intestine (AID 686;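 active means a full or partial loss of lipid-probe fluorescence in the fish gall bladder, intestine or both, judged by eye; inactive means no fluorescence loss, or compound toxic to the fish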;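 further: larvae 5 to 7 days old with five fish per well; signal comes from phospholipase A2 cleavage of quenched PED6 carried via bile; overnight exposure to compound and PED6 before scoring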). The following applies: Zebrafish larvae PED6 lipid processing, fluorescence scoring; screened at 20 µM (by protocol).
Assay [9] can be described thus: inhibitors of Chlamydomonas gravitaxis, primary screen, whole organism, Chlamydomonas reinhardtii, WT vs cilia-less mutant, absorbance, 96-well (AID 463189;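 active means inhibition at or above 50% relative to wild type and mutant plate controls; inactive means inhibition below 50%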;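 further: 0% = wild type cc124 cells in DMSO and 100% = ciliumless bld1 mutant cells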). The following applies: OD600 absorbance, 2 days, at 10 µM, stronger effect = higher value.
Setting [10] is: measured here: cell density z-score.
The mark [11] stands for this setting: measured here: nuclear c-Myc green intensity z-score.
[12] abbreviates: measured here: nuclear pErk red intensity z-score, stronger effect = higher value.

Voltage-gated potassium channel subunit beta-2 (Rattus norvegicus), sequence (P62483 whole entry, looked up): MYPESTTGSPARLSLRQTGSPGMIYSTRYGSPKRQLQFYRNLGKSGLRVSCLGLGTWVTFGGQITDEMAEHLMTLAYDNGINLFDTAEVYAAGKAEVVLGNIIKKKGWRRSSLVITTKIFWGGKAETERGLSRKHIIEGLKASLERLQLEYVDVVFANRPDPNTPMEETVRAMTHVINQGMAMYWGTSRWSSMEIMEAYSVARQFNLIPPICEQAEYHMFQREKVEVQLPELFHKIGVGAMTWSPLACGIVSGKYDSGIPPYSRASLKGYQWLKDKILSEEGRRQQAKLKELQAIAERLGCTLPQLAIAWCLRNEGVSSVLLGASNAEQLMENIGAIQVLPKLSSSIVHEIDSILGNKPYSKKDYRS
Dual specificity protein phosphatase 6 (Homo sapiens), sequence (Q16828 whole entry, looked up): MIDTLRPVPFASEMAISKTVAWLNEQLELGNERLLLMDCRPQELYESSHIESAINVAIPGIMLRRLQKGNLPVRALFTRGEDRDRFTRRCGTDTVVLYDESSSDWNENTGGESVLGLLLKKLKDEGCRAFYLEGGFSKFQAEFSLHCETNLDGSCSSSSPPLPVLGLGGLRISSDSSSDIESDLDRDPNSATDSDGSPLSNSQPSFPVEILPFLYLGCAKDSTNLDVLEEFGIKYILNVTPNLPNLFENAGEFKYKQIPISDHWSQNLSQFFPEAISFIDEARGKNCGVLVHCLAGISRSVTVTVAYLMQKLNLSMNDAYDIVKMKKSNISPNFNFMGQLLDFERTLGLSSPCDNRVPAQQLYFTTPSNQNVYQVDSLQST
Muscarinic acetylcholine receptor M4 (Homo sapiens), sequence (P08173 whole entry, looked up): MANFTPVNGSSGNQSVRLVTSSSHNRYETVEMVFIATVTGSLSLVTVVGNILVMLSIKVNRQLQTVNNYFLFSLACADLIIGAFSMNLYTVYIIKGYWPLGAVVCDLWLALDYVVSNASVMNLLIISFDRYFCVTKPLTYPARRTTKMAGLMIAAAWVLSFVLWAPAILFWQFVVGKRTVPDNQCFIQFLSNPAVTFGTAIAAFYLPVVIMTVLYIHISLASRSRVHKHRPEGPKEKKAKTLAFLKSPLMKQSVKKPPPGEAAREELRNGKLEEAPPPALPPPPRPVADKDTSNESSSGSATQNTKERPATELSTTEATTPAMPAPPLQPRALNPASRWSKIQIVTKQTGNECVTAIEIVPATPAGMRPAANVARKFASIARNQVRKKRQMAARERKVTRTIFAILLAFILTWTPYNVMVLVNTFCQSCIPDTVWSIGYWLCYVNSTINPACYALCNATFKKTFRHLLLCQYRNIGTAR

`Cc1cc(/C=N/n2cnnc2)c(C)n1-c1ccc2c(c1)OCO2`: the cell count in assay [1] was 374. Also, the inhibition in [1] was 0.6% (inactive); in assay [2], -13.7% (inactive); in [4], 14% (inactive); in [9] it was -15.4% (inactive). In addition, in [2], the nuclei count was found to be 97.4%. The z-score is -1.04 in [3] (setting [10]), 0.298 in assay [3] (setting [11]) and 0.807 in assay [3] (setting [12]). For the same molecule, the values for the fluorescence slope in assay [5] and in assay [7] were -0.569 (inactive) and 0.00571 (inactive), respectively. For the same molecule, in [6], the NADPH fluorescence slope was -6.1e-05 (inactive). The call in [8] was inactive.

For the molecule `CCCc1cc(NCCN2CCOCC2)n2c(nc3ccccc32)c1C#N`, in assay [1], the cell count was determined as 472. The inhibition is 0.5% (inactive) in [1], -144% (inactive) in [2], 1.98% (inactive) in [4] and -18.9% (inactive) in assay [9]. Further, the nuclei count in assay [2] was found to be 105%. Besides, the figures for the z-score in [3] (setting [10]), in assay [3] (setting [11]) and in assay [3] (setting [12]) were -1.9, 2.65 and 0.164, respectively. Besides, the figures for the fluorescence slope in assay [5] and in assay [7] were -0.324 (inactive) and 0.00729 (inactive), respectively. Further, in [6], the NADPH fluorescence slope was 7.2e-06 (inactive). For the same molecule, the outcome in assay [8] was inactive.

Take `Cc1ccc(-c2nn(C)c(=O)c3ccccc23)cc1CNC(=O)CSc1nc2ccccc2o1`: in assay [1], the cell count is 547. In addition, the inhibition in assay [1] is 3.6% (inactive); in assay [2], 21.6% (inactive); in [4], 1.98% (inactive); in assay [9] it was 22.8% (inactive). The molecule further registered a nuclei count in [2] of 106%. For the same molecule, the z-score is -1.01 in assay [3] (setting [10]), 1.51 in assay [3] (setting [11]) and 0.619 in assay [3] (setting [12]). The results for the fluorescence slope in assay [5] and in [7] were -0.419 (inactive) and 0.00502 (inactive), respectively. Further, the NADPH fluorescence slope in assay [6] was -5.4e-05 (inactive). Also, in assay [8], the outcome was inactive.

Turning to `CN(C)CCNC(=O)C12CC3(C)CC(C)(CC(C)(C3)C1)C2`, the cell count in assay [1] was determined as 524. Also, the inhibition in [1] is -4.4% (inactive); in assay [2] it was -34.6% (inactive); in assay [4], -6.59% (inactive); in assay [9], -10.5% (inactive). In assay [2], this molecule showed a nuclei count of 118%. For the same molecule, the z-score in assay [3] (setting [10]) is -1.47; in [3] (setting [11]) it was 1.88; in assay [3] (setting [12]), -1.54. Further, the fluorescence slope in [5] is -0.465 (inactive); in [7], 0.00507 (inactive). The NADPH fluorescence slope in [6] is -0.000122 (inactive). Moreover, the result in [8] was inactive.

`COC(=O)C(NC(C)=O)(Nc1ccc(Br)cn1)C(F)(F)F` (centres undefined): the cell count in assay [1] was found to be 555. Also, the inhibition is 1.7% (inactive) in assay [1], 54.1% (inactive) in [2], -4.59% (inactive) in assay [4] and 4.13% (inactive) in [9]. The nuclei count in assay [2] turned out to be 88.1%. Also, the z-score was -1.18 in assay [3] (setting [10]), 0.658 in assay [3] (setting [11]) and 0.74 in [3] (setting [12]). For the same molecule, the fluorescence slope in assay [5] is -0.471 (inactive); in assay [7], 0.00445 (inactive). Besides, the NADPH fluorescence slope in [6] was 3.7e-06 (inactive). For the same molecule, the call in assay [8] was inactive.

For the molecule `CCOC(=O)c1c2c(c(=S)n(-c3ccccc3)c1N)CCC2`, in assay [1], the cell count was 569. Also, the inhibition is -8.6% (inactive) in [1], -65.1% (inactive) in assay [2], -3.95% (inactive) in [4] and 9.7% (inactive) in assay [9]. In [2], the nuclei count came out at 135%. In addition, the z-score is -0.086 in assay [3] (setting [10]), 1.03 in [3] (setting [11]) and -0.638 in assay [3] (setting [12]). Also, the fluorescence slope in assay [5] was -0.463 (inactive); in assay [7], 0.00449 (inactive). The NADPH fluorescence slope in assay [6] is -9.5e-05 (inactive). Further, in [8], the molecule was called inactive.

Consider `CCC(C)Nc1nc(OC)nc(N(C)C#N)n1` (centres undefined), for which the cell count in [1] stood at 675. Moreover, the inhibition was 7.6% (inactive) in [1], -32.5% (inactive) in [2], -9.53% (inactive) in [4] and 3.27% (inactive) in assay [9]. In [2], the nuclei count stood at 130%. Also, the z-score turned out to be 0.721 in assay [3] (setting [10]), 0.541 in assay [3] (setting [11]) and 0.135 in [3] (setting [12]). In addition, the fluorescence slope in assay [5] is -0.431 (inactive); in assay [7], 0.00571 (inactive). For the same molecule, the NADPH fluorescence slope in assay [6] was -5.5e-05 (inactive). In addition, in [8], the result was inactive.

On to `CCOC(=O)Cn1nc(C)c2ccccc2c1=O`, for which, in assay [1], the cell count worked out at 579. In addition, the inhibition was -1.2% (inactive) in [1], -43.5% (inactive) in [2], 7.21% (inactive) in assay [4] and -2.22% (inactive) in assay [9]. This molecule had a nuclei count in assay [2] of 154%. Also, the z-score in assay [3] (setting [10]) was 1.29; in assay [3] (setting [11]) it was -0.0748; in [3] (setting [12]), 0.243. Also, the values for the fluorescence slope in assay [5] and in [7] were -0.515 (inactive) and 0.00507 (inactive), respectively. Also, in [6], the NADPH fluorescence slope was -0.000104 (inactive). Also, the call in [8] was inactive.

With `CN1CCc2c(C#N)c(N3CCCCC3)nc(N3CCOCC3)c2C1`, the cell count in assay [1] came to 534. Also, the inhibition is -9.2% (inactive) in assay [1], -129% (inactive) in assay [2], -0.584% (inactive) in assay [4] and 4.52% (inactive) in assay [9]. In assay [2], this molecule showed a nuclei count of 127%. Moreover, the z-score in [3] (setting [10]) was 0.848; in assay [3] (setting [11]), -1.39; in [3] (setting [12]) it was 0.568. For the same molecule, the fluorescence slope is -0.418 (inactive) in assay [5] and 0.00417 (inactive) in assay [7]. In assay [6], the NADPH fluorescence slope was -5.8e-05 (inactive). The result in assay [8] was inactive.

As to `C(=N\n1cnnc1)/c1cccc(Oc2ccccc2)c1`, the cell count in [1] was 569. Also, the inhibition is -5.8% (inactive) in assay [1], -140% (inactive) in assay [2], -6.06% (inactive) in assay [4] and 78.1% (active) in assay [9]. The nuclei count in assay [2] came to 111%. Moreover, the z-score is -0.768 in assay [3] (setting [10]), 1.37 in assay [3] (setting [11]) and 1.58 in assay [3] (setting [12]). The results for the fluorescence slope in [5] and in assay [7] were -0.515 (inactive) and 0.00705 (inactive), respectively. Besides, the NADPH fluorescence slope in [6] is -5.4e-05 (inactive). Besides, the outcome in [8] was inactive.

As for `COc1ccc(C2/C(=C(\O)c3ccc4c(c3)OCCO4)C(=O)C(=O)N2CCCN(C)C)cc1` (centres undefined), in [1], the cell count worked out at 368. Also, the inhibition in assay [1] was -2.4% (inactive); in assay [2], -14.3% (inactive); in assay [4], 3.56% (inactive); in assay [9] it was -13.1% (inactive). For the same molecule, the nuclei count in assay [2] turned out to be 131%. In addition, the results for the z-score in assay [3] (setting [10]), in assay [3] (setting [11]) and in assay [3] (setting [12]) were -2.04, 0.887 and -0.106, respectively. Moreover, the fluorescence slope in assay [5] was -0.506 (inactive); in assay [7], 0.00537 (inactive). For the same molecule, the NADPH fluorescence slope in assay [6] was -3.1e-05 (inactive). In addition, in assay [8], the molecule was classed as inactive.

Turning to `CN1C(=O)NC(c2ccccc2)C2=C1CN(Cc1ccccc1)C2=O` (centres undefined), the cell count in assay [1] turned out to be 400. In addition, the inhibition in assay [1] was -7.1% (inactive); in assay [2] it was -56.6% (inactive); in assay [4], -2.59% (inactive); in assay [9], 23.3% (inactive). Moreover, the nuclei count in assay [2] worked out at 139%. In addition, the z-score was 0.502 in [3] (setting [10]), -1.59 in [3] (setting [11]) and 1.04 in assay [3] (setting [12]). The values for the fluorescence slope in [5] and in assay [7] were -0.501 (inactive) and 0.00419 (inactive), respectively. For the same molecule, the NADPH fluorescence slope in [6] was -0.000103 (inactive). In [8], the result was inactive.

With `COc1ccccc1C1CC(c2ccc(Cl)cc2)Nc2nc(N)nn21` (centres undefined), the cell count in assay [1] came out at 404. The inhibition in [1] is 0% (inactive); in assay [2], -104% (inactive); in assay [4], 11.9% (inactive); in assay [9], -3.22% (inactive). Also, the nuclei count in [2] came out at 146%. Also, the z-score is -0.136 in assay [3] (setting [10]), -0.282 in assay [3] (setting [11]) and -0.582 in assay [3] (setting [12]). For the same molecule, the results for the fluorescence slope in assay [5] and in assay [7] were -0.459 (inactive) and 0.00483 (inactive), respectively. The NADPH fluorescence slope in assay [6] was -0.000104 (inactive). Also, the outcome in assay [8] was inactive.
